Targets with a hit are over-represented here; the source holds about 7,900 in all. About 0.6% of all pairs of compound and target were hits.
Assays:
Test in all cases: log2 fold change, soluble protein after heating vs DMSO (PISA); higher = thermal stabilisation; K562 cells, 10 uM, 30 min; active = over 0.2 and 3.5 SD of the protein, either way, in both replicates (recomputed)
[1] = compound: CC[C@@H]1C(=O)N(C)c2cnc(Nc3ccc(C(=O)NC4CCN(C)CC4)cc3OC)nc2N1C1CCCC1
Method in brief: (§1)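 K562 cells at 2×10^6 cells/mL were treated for 30 min with 10 μM compound, and aliquots were heated for 3 min over 48°C-58°C before pooling. Extraction used PBS with 0.5% NP-40 at 4°C, and soluble protein was the supernatant after 21,000xg for 90 min, measured by TMTpro 16plex LC-MS/MS with channel sums equalised. Thermal stability values, relative to control samples and from duplicates, are log2 fold changes.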

volasertib = compound: CC[C@@H]1C(=O)N(C)c2cnc(Nc3ccc(C(=O)N[C@H]4CC[C@H](N5CCN(CC6CC6)CC5)CC4)cc3OC)nc2N1C(C)C [volasertib]
Method in brief: as §1

[2] = compound: CC[C@H](C)N1C=C(C2=C(C=C(C=C21)C3=CN=C(C=C3)N4CCNCC4)C(=O)NCC5=C(C=C(NC5=O)C)C)C
Method in brief: as §1

epoxomicin = compound: CC[C@H](C)[C@@H](C(=O)N[C@@H]([C@@H](C)O)C(=O)N[C@@H](CC(C)C)C(=O)[C@]1(CO1)C)NC(=O)[C@H]([C@@H](C)CC)N(C)C(=O)C [epoxomicin]
Method in brief: as §1

[3] = compound: CCn1c(C(=O)N(C2CC2)C2CC2)cc2c3c(ncn3C)c(Nc3cc(C)n(C)n3)nc21
Method in brief: as §1

[4] = compound: CCn1cc(-c2ccnc3[nH]c(-c4cccc(CN(C)C)c4)cc23)c(-c2ccc(NC(=O)N(C)C)cc2)n1
Method in brief: as §1

[5] = compound: CN(C)CC(=O)Nc1ccc2[nH]c(=O)c3ccccc3c2c1
Method in brief: as §1

rosiglitazone = compound: CN(CCOC1=CC=C(C=C1)C[C@H]2C(=O)NC(=O)S2)C3=CC=CC=N3 (racemic) [rosiglitazone]
Method in brief: as §1

[6] = compound: CN1C2=C(C3=C1C(=O)N(N=C3)CC4=CC(=CC=C4)N)SC(=C2)S(=O)C
Method in brief: as §1

[7] = compound: CN1CCC(CNc2ccc3ncc(-c4cccc(OC(F)(F)F)c4)n3n2)CC1
Method in brief: as §1

Measured: log2 fold change

STARD9 (UniProt Q9P2P6)
inactive: [1] -0.024 | volasertib 0.238 | [2] -0.029 | epoxomicin 0.022 | [3] 0.064 | [4] 0.008 | [5] 0.075 | rosiglitazone 0.015 | [7] -0.098
active: [6] 0.507

SMAP (UniProt O00193)
inactive: [1] -0.024 | volasertib 0.023 | [2] -0.043 | epoxomicin 0.06 | [3] -0.02 | [4] 0.014 | [5] -0.011 | rosiglitazone -0.038 | [6] -0.088 | [7] -0.045

TACC2 (UniProt O95359)
inactive: [1] -0.013 | volasertib -0.048 | [2] 0.014 | [3] 0.012 | [4] 0.041 | [5] -0.069 | rosiglitazone 0.039 | [6] 0 | [7] -0.044

SLC38A7 (UniProt Q9NVC3)
Sequence of UniProt Q9NVC3 (Q9NVC3 whole entry, looked up): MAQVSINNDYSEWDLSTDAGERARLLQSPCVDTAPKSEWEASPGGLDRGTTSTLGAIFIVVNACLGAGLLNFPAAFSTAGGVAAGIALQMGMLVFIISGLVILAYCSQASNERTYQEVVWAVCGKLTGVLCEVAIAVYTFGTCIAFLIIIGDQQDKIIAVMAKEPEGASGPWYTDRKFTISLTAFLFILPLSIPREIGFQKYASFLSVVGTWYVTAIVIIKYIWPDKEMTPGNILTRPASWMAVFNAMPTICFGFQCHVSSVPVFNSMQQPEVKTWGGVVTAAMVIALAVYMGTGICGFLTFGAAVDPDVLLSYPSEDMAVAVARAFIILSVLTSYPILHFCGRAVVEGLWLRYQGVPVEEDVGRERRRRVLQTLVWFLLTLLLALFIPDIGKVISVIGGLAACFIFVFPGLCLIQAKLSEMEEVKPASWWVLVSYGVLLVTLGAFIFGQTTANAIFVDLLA
inactive: [1] -0.283 | volasertib -0.054 | [2] -0.023 | epoxomicin 0.078 | [3] -0.018 | [4] 0.109 | [5] -0.123 | rosiglitazone 0.036 | [7] -0.589

TAOK2 (UniProt Q9UL54)
inactive: [1] 0.024 | volasertib -0.061 | [2] -0.006 | epoxomicin -0.01 | [3] -0.277 | [4] -0.076 | [7] 0.01

STX7 (UniProt O15400)
Sequence of UniProt O15400 (O15400 whole entry, looked up): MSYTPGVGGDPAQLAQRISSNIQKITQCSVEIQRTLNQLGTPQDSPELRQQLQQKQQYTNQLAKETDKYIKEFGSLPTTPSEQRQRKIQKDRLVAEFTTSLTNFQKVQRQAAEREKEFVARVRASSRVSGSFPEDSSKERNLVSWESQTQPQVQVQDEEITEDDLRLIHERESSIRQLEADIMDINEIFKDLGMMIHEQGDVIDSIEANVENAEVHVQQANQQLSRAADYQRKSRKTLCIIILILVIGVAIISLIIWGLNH
inactive: [1] -0.021 | volasertib 0.057 | [2] -0.03 | epoxomicin -0.008 | [3] 0.032 | [4] 0.094 | [5] -0.006 | rosiglitazone -0.004 | [6] 0.005 | [7] -0.116

STK39 (UniProt Q9UEW8)
active: [7] -0.25
inactive: [1] -0.062 | volasertib -0.139 | [2] 0.023 | epoxomicin 0.054 | [3] -0.055 | [4] -0.036 | [5] -0.011 | rosiglitazone 0.049 | [6] 0.005

SNX15 (UniProt Q9NRS6)
inactive: [1] 0.177 | volasertib -0.223 | [2] -0.023 | [4] -0.016 | [5] -0.045 | rosiglitazone -0.051 | [6] 0.119 | [7] 0.039

SYK (UniProt P43405)
inactive: volasertib 0.196 | epoxomicin 0.022 | [3] -0.021 | [5] -0.085 | rosiglitazone -0.006 | [6] -0.052

SOX5 (UniProt P35711)
inactive: volasertib -0.082 | [2] 0.014 | [3] 0.099 | [5] -0.062 | rosiglitazone 0.046

SNX2 isoform 2 (UniProt O60749)
Sequence of UniProt O60749 (O60749 whole entry, looked up): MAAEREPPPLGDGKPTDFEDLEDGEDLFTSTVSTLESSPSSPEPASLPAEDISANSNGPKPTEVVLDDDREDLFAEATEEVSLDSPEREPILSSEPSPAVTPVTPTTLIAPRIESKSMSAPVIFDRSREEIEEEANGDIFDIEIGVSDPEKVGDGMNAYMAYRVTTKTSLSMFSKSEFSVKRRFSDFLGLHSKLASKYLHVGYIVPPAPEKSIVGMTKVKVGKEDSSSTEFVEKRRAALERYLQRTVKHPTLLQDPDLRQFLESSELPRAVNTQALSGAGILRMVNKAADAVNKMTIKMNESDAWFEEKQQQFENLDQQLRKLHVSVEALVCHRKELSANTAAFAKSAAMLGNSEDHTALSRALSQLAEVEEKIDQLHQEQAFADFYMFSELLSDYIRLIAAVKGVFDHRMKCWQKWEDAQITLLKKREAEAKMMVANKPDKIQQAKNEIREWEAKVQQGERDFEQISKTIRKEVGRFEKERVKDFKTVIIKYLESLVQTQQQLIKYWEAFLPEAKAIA
inactive: [1] -0.194 | volasertib -0.06 | epoxomicin 0.034 | [5] -0.161 | rosiglitazone 0.076 | [6] 0.086

SLC35B4 (UniProt Q969S0)
inactive: [1] -0.003 | [2] -0.041 | epoxomicin 0.044 | [3] 0.042 | [5] -0.134 | rosiglitazone 0.005

TCOF1 isoform 6 (UniProt Q13428)
Sequence of UniProt Q13428 (Q13428 whole entry, looked up): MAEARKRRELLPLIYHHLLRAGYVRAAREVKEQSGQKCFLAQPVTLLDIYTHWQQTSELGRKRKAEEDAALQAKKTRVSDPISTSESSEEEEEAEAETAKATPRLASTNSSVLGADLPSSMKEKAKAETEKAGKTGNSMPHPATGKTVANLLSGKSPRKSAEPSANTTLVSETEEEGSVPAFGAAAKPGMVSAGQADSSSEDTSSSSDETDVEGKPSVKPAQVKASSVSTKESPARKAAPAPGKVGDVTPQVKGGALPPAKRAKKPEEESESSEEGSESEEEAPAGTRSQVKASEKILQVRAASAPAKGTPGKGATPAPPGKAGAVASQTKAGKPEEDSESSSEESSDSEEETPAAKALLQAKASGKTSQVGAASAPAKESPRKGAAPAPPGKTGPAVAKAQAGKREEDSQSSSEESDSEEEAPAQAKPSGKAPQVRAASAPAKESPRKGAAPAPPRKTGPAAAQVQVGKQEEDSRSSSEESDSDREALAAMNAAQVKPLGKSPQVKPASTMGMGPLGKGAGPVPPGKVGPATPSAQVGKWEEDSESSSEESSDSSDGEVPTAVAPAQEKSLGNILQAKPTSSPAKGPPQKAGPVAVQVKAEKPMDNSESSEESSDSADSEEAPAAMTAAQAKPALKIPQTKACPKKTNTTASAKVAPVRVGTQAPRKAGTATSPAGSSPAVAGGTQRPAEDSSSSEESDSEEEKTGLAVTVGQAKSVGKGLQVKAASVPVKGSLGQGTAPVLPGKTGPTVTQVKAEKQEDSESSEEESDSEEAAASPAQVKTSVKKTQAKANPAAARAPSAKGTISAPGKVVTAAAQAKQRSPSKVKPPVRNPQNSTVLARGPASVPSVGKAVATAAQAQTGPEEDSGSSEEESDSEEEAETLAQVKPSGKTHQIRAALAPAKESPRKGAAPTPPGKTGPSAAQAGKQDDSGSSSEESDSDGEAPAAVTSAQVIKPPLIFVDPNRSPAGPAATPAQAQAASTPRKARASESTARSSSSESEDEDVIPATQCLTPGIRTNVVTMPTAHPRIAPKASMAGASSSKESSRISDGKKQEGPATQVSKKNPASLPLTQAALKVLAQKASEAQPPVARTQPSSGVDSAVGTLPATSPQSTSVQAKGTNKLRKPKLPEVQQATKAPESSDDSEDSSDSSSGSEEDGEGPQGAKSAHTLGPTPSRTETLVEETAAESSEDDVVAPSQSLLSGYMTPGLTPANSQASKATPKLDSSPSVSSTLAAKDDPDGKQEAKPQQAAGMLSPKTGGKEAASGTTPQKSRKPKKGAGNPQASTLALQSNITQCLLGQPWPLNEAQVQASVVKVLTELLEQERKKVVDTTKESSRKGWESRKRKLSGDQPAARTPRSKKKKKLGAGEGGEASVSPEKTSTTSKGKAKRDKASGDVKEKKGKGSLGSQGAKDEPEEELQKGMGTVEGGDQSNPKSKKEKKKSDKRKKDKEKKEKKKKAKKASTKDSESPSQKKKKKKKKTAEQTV
inactive: [1] 0.04 | [2] -0.132 | [3] -0.039 | [5] -0.219 | rosiglitazone -0.173

THAP9 (UniProt Q9H5L6)
inactive: [2] -0.167 | rosiglitazone 0.008 | [6] -0.039

SUPT5H isoform 2 (UniProt O00267)
inactive: [5] 0.149

SLC35B1 isoform 2 (UniProt P78383)
inactive: [1] 0.123 | [2] -0.017 | epoxomicin 0.066 | [3] 0.001 | [5] 0.075 | rosiglitazone 0.044 | [6] -0.111

SLC46A1 (UniProt Q96NT5)
inactive: [1] 0.156 | [3] -0.072 | [4] -0.072 | [5] -0.041 | [7] 0.087

TAF6L (UniProt Q9Y6J9)
active: volasertib -0.537
inactive: [2] 0.118 | [3] -0.179 | [4] -0.04 | [6] 0.081 | [7] -0.126

STK38L (UniProt Q9Y2H1)
inactive: [1] 0.071 | [2] -0.011 | epoxomicin 0.071 | [3] 0.031 | [4] -0.015 | [5] -0.045 | rosiglitazone 0.024 | [6] -0.029 | [7] 0.016

SLC8B1 (UniProt Q6J4K2)
inactive: volasertib 0.156 | [3] 0.09 | [4] 0.091 | [5] -0.005 | rosiglitazone 0.058 | [6] 0.086 | [7] -0.509

TEX30 (UniProt Q5JUR7)
Sequence of UniProt Q5JUR7 (Q5JUR7 whole entry, looked up): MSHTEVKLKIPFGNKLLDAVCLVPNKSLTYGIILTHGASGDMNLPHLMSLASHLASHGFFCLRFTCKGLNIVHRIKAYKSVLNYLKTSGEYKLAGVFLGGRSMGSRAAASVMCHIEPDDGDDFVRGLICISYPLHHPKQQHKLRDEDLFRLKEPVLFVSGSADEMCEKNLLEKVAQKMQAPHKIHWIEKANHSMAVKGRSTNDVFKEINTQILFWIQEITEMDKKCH
inactive: volasertib -0.221 | [2] -0.044 | epoxomicin 0.007 | [3] -0.005 | [4] 0.079 | [5] 0.075 | rosiglitazone 0.028 | [6] 0.046
active: [7] -0.601

SPAG9 isoform 4 (UniProt O60271)
inactive: [1] -0.192 | [2] 0.093 | [3] -0.066 | [5] -0.093 | rosiglitazone -0.029

SYNE1 (UniProt Q8NF91)
inactive: [1] -0.01 | [2] -0.048 | epoxomicin 0.047 | [3] -0.142 | [4] -0.113 | [5] 0.042 | rosiglitazone 0.031 | [6] 0.051 | [7] -0.208

TC2N (UniProt Q8N9U0)
inactive: [2] 0.029 | [5] -0.194 | [6] 0.073

TDP1 (UniProt Q9NUW8)
inactive: [3] -0.11

TBC1D2 (UniProt Q9BYX2)
inactive: [1] -0.055 | epoxomicin -0.238 | [4] 0.087 | [7] -0.019

SMPD4 isoform 2 (UniProt Q9NXE4)
Sequence of UniProt Q9NXE4 (Q9NXE4 whole entry, looked up): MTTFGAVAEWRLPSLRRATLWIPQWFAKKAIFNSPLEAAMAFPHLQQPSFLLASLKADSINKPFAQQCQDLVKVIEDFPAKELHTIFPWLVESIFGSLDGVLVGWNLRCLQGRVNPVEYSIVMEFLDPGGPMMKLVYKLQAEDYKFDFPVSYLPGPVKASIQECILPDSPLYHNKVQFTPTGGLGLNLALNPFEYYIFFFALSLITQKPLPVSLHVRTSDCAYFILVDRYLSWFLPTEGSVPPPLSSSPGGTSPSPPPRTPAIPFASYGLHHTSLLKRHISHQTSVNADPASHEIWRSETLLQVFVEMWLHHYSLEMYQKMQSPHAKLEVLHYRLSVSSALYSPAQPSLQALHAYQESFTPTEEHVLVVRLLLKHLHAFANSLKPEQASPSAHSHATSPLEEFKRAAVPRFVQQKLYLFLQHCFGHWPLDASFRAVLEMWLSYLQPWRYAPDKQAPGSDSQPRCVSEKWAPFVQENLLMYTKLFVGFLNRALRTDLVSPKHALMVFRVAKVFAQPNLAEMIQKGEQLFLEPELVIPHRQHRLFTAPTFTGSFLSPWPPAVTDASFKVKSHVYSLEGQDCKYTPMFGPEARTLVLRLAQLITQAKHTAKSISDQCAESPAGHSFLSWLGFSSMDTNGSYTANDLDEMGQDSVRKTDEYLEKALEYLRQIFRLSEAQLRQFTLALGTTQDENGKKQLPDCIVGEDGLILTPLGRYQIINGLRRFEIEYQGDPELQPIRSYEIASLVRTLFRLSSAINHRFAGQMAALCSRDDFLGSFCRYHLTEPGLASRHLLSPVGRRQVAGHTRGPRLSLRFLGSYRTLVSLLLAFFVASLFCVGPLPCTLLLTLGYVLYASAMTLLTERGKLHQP
inactive: volasertib -0.234 | [4] -0.236 | [5] -0.044 | rosiglitazone -0.047 | [6] 0.056 | [7] -0.441

SP2 (UniProt Q02086)
inactive: [1] -0.289 | [6] 0.372

SLC39A1 (UniProt Q9NY26)
inactive: [3] -0.09 | [4] -0.014 | [7] -0.051

SLC44A2 isoform 2 (UniProt Q8IWA5)
inactive: [1] 0.2 | [2] 0 | epoxomicin 0.053 | [3] 0.014 | [4] -0.105 | [5] -0.048 | rosiglitazone -0.016 | [6] -0.154 | [7] 0.259

SREBF1 isoform 4 (UniProt P36956)
inactive: [1] -0.511 | epoxomicin -0.035 | [3] -0.047 | rosiglitazone 0.025 | [6] 0.198

STK17B (UniProt O94768)
inactive: [3] -0.099 | rosiglitazone 0.07

SLC9A6 isoform 3 (UniProt Q92581)
inactive: [1] -0.041 | volasertib -0.045 | [3] 0.045 | rosiglitazone -0.091 | [6] 0.008

SSB (UniProt E7ERC4)
inactive: [4] -0.076 | [5] -0.154 | [6] -0.34 | [7] 0.266

SPIN4 (UniProt Q56A73)
inactive: [3] 0.291

TM7SF2 (UniProt O76062)
Sequence of UniProt O76062 (O76062 whole entry, looked up): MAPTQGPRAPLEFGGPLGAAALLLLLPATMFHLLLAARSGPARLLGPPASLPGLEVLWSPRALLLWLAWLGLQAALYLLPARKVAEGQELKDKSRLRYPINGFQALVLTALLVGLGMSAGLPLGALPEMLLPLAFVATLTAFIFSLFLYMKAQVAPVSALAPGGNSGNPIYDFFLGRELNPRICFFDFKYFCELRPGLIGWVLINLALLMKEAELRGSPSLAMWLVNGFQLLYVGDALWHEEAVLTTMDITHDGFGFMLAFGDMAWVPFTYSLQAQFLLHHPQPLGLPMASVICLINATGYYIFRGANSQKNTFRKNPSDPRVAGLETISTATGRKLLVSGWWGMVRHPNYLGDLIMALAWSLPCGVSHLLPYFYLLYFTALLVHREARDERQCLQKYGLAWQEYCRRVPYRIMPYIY
active: volasertib 0.907
inactive: [2] -0.022 | [3] -0.111 | [5] -0.435 | [6] 0.031

SNRK (UniProt Q9NRH2)
Sequence of UniProt Q9NRH2 (Q9NRH2 whole entry, looked up): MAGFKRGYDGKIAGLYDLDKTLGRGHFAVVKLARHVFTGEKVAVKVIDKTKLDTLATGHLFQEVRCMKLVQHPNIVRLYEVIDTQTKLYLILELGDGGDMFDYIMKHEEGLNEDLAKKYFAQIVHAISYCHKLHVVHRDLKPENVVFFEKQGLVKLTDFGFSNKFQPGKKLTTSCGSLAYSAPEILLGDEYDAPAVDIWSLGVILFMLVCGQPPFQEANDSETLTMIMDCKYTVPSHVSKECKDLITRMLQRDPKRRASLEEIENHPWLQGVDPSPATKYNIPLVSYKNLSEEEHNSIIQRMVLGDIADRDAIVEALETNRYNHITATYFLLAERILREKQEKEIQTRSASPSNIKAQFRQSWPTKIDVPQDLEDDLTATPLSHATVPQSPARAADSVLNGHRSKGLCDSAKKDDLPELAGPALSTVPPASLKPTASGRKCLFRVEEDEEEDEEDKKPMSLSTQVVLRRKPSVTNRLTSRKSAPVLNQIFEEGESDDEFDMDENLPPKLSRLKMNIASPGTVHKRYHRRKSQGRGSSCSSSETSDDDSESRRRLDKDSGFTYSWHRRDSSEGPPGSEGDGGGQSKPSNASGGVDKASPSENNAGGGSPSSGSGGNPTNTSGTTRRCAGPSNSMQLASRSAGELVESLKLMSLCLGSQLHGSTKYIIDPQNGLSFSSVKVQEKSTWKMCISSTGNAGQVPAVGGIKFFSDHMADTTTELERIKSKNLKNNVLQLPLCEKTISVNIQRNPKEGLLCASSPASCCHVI
inactive: [1] -0.157 | volasertib -0.085 | [6] -0.011

SMARCA4 (UniProt P51532)
inactive: [1] 0.019 | volasertib 0.121 | epoxomicin 0 | [3] -0.245 | [4] 0.119 | [5] -0.191 | rosiglitazone 0.065 | [6] 0.177 | [7] -0.046

TK1 (UniProt K7ERV3)
inactive: volasertib 0.055 | [2] -0.163 | epoxomicin 0.007 | [4] -0.014 | [5] 0.084 | rosiglitazone 0.035 | [6] -0.024 | [7] 0.005

SMARCB1 (UniProt Q12824)
inactive: [1] -0.058 | [4] 0.053 | [5] -0.116 | [6] 0.127 | [7] -0.222

SLC27A1 (UniProt Q6PCB7)
active: volasertib -0.639
inactive: [2] 0.022 | epoxomicin -0.021 | [3] -0.008 | [5] 0.008 | rosiglitazone -0.01 | [6] -0.072

TCOF1 isoform 3 (UniProt Q13428)
inactive: [1] 0.001 | epoxomicin -0.352 | [3] 0.03 | [4] 0.155 | [7] -0.436

SSBP4 (UniProt U3KPY3)
inactive: [5] 0.049

SPIRE1 (UniProt Q08AE8)
inactive: [1] 0.125 | [2] -0.181 | epoxomicin -0.238 | [3] -0.069 | [4] -0.116 | [5] -0.056 | rosiglitazone -0.002 | [7] -0.026

SMDT1 (UniProt Q9H4I9)
inactive: [1] 0.08 | epoxomicin -0.064 | [4] -0.044 | [5] 0.108 | rosiglitazone -0.037 | [6] 0.028 | [7] 0.01

STARD3 (UniProt Q14849)
inactive: volasertib 0.115 | [2] 0.091 | epoxomicin -0.019 | [3] 0.053 | [4] 0.039 | [5] -0.037 | rosiglitazone 0.024 | [6] -0.064
active: [7] -0.386

From the supplement of paper PMC10849652
